Laboratory results from PubChem BioAssay AID624125 (The Scripps Research Institute Molecular Screening Center, 2012).
“And” between values parts separate entries of the source, which are not always exact repeats. Equal entries are not always repeated. Hit rate of the full screen: of about 360,000 compounds, about 2,600 (0.72%) were called active.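 The calls were made as follows: active = inhibition above its plate's cutoff, the mean inhibition of sample wells plus 3 SD (cut at about 27% in these data); inactive = the rest.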 Many of the other results were omitted from the sample, so actives are more common in it than they were.

target: Muscarinic acetylcholine receptor M4 (Homo sapiens) (UniProt P08173); assay: human M4 muscarinic receptor antagonists, primary screen, CHO cells, Fluo-8 calcium fluorescence (AID 624125); settings: CHO-hM4 cells, ACh EC80, Fluo-8 calcium fluorescence; at 3 µM; stronger effect = higher value;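 also: 0% = acetylcholine EC80 with DMSO and 100% = DMSO without agonist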
Sequence (P08173 whole entry, looked up): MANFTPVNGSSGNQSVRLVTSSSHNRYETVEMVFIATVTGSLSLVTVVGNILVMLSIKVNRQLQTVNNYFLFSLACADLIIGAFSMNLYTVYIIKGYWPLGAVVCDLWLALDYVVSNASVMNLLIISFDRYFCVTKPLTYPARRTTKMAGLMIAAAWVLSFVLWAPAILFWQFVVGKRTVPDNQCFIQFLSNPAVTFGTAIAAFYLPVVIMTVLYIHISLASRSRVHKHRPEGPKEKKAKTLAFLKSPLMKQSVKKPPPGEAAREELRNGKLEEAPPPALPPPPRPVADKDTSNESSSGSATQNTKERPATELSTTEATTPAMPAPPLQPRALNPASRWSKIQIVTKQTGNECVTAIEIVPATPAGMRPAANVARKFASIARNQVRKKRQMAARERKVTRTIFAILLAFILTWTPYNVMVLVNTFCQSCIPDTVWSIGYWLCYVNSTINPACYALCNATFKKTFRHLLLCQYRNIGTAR

Row | SMILES | inhibition
1 | COc1ccc(C(CNC(=O)c2cccc(S(=O)(=O)Nc3ccc(Br)cc3)c2)N(C)C)cc1 (stereo not given) | 1.87% (inactive)
2 | COc1ccc(C(O)(C2CCCCC2)C(CN2CCCC2)c2ccccc2)cc1 (stereo not given) | 5.79% (inactive)
3 | O=C(NCc1ccccc1)[C@H]1C[C@@H]1[C@H](NP(=O)(c1ccccc1)c1ccccc1)c1ccccc1 | -6.36% (inactive)
4 | COc1cc(/C=C2\SC(=O)NC2=O)ccc1OCc1ccc(Cl)nc1 | -5.37% (inactive)
5 | COc1cccc(/C=N/Nc2cc(C)nc(-c3ccccc3O)n2)c1O | 28.3% (active)
6 | CN(CC(=O)Nc1ccc(F)cc1)CC(=O)Nc1ccc(Cl)c(S(=O)(=O)N2CCOCC2)c1 | -7.68% (inactive)
7 | CC(C)c1ccc(-c2noc(C3CCCN(S(C)(=O)=O)C3)n2)cc1 (stereo not given) | -17.6% (inactive)
8 | Cc1c([N+](=O)[O-])c(N)nn1C | -10.8% (inactive)
9 | COc1ccc(CN2CCCC(C(=O)N3CCCCC3)C2)cc1 (stereo not given) | 1.76% (inactive)
10 | c1ccc2c(c1)CSc1sccc1C2=C1CCNCC1 | 97.6% (active)
11 | CCCOc1ccccc1C(=O)NCCCC(=O)O | -1.85% (inactive)
12 | COc1ccc(C(=O)O)cc1S(=O)(=O)NCc1cccnc1 | -5.56% (inactive)
13 | O=C(COC(=O)c1ccc(S(=O)(=O)Nc2ccccc2)cc1)NCC1CCCO1 (stereo not given) | 0.71% (inactive)
14 | C#C[C@]1(O)CC[C@H]2[C@@H]3CCC4=CC(=O)CC[C@@H]4[C@H]3CC[C@@]21CC | -4.91% (inactive) and 3.68% (inactive)
15 | CCOc1ccc(NC(=O)C2CC(=O)N=C(N)S2)cc1 (stereo not given) | -0.59% (inactive)
16 | Cc1ccc(NC(=O)C(C)OC(=O)C2CC3CCCC(C2)C3=O)cc1S(=O)(=O)N1CCOCC1 (stereo not given) | -3.85% (inactive)
17 | Cc1ccc(OC(=O)c2c(C)nn(-c3ccccc3)c2C)cc1 | -5.29% (inactive)
18 | Cn1cccc1C(=O)N1CCc2ccccc2C1 | 10.4% (inactive)
19 | CCN1CCN(CC(=O)c2cc(OC)c(OC)c(OC)c2)CC1 | 3.39% (inactive)
20 | CCOC(=O)C1C(c2ccc(O)cc2)NC(=O)NC1(O)C(F)(F)F (stereo not given) | 5.66% (inactive)

Row | SMILES | inhibition
21 | CC(C)c1ccc(OCC(O)Cn2cnc3ccccc32)cc1 (stereo not given) | 32% (active)
22 | Fc1ccccc1COc1ccccc1CNCc1ccncc1 | -4.74% (inactive)
23 | O=C1/C(=C\c2ccc([N+](=O)[O-])cc2)CS(=O)(=O)C/C1=C/c1ccc([N+](=O)[O-])cc1 | 26.7% (active)
24 | COc1cccc(CC2(CO)CCN(Cc3cnc(-c4cccc(C)c4)nc3)CC2)c1 | 0.77% (inactive)
25 | Cc1c(Cl)cccc1NC(=O)CSc1ccc(-c2cccnc2)nn1 | 4.65% (inactive)
26 | CSc1ccc(S(=O)(=O)N2CCC(C(=O)NCc3ccncc3)CC2)cc1 | -10.4% (inactive)
27 | CN=C1C=C/C(=N/N=c2\ccn(O)cc2C)C=C1C | 11.9% (inactive)
28 | O=C(CN1CCCCC1)N1c2ccccc2Sc2ccc(C(F)(F)F)cc21 | 97.5% (active)
29 | Cn1c(Cc2cccc3ccccc23)nnc1SCC(=O)N1CCN(c2cccc(Cl)c2)CC1 | -1.27% (inactive)
30 | Cc1coc2c1c(C)cc1oc(=O)c(CC(=O)NCC(=O)N[C@H](C(=O)O)C(C)C)c(C)c12 | 12.9% (inactive)
31 | Cc1cc([N+](=O)[O-])c(NC2CCCCC2)c([N+](=O)[O-])c1 | 7.51% (inactive)
32 | Cn1nc(C(F)(F)F)c(C(=O)Nc2cccc(C(F)(F)F)c2)c1SCc1ccc(Cl)cc1 | 33.8% (active)
33 | COc1nnc(-c2ccc(C)c(S(=O)(=O)N(C)C)c2)c2ccccc12 | 2.31% (inactive)
34 | CCCCN(CC(=O)Nc1cccc(S(=O)(=O)N2CCCC2)c1)Cc1nc2ccccc2c(=O)[nH]1 | 15.9% (inactive)
35 | CCS(=O)(=O)N1CCCC(C(=O)NCCCN(C)Cc2ccccc2)C1 (stereo not given) | 6.16% (inactive)
36 | CN(Cc1c(F)cccc1Cl)S(=O)(=O)c1cccs1 | -12.9% (inactive)
37 | NC(=O)C1(N2CCCC2)CCN(Cc2ccccc2)CC1 | -8.47% (inactive)
38 | CS(=O)(=O)N1CCN(CC(=O)NC2CCCC2)CC1 | 1.25% (inactive)
39 | CCc1nc2c(OCc3ccc(Cl)cc3Cl)cccn2c1N(C)C(=O)C(C)C | -17.6% (inactive)
40 | Cc1cccc(NC(=O)c2nc[nH]c2C(=O)NCC(=O)OCc2ccccc2)c1 | 29.3% (active)
